The full ranking holds about 39,000 sequences; the median of “fluorescence intensity (a.u.)” is about 4,300, and the highest 2% start at about 39,000. Only a selection was taken, and the highest values are over-represented in it overall.

In the assay the target is T1, OsSMF1 (Oryza sativa, UniProt Q6ZLB0 1-436).
T1 sequence: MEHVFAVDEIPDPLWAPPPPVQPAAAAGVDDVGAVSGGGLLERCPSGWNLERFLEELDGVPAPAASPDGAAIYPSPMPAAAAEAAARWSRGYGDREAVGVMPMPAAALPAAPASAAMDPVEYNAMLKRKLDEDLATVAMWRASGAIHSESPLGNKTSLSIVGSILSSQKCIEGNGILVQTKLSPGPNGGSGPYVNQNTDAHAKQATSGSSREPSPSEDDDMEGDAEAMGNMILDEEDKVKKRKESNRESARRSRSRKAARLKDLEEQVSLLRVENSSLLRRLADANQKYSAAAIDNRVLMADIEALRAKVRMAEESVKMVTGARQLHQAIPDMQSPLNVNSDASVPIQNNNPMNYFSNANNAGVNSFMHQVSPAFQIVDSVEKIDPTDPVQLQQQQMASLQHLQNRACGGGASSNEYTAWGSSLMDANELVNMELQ
Description: protein-binding microarray (RPBM); PBS, 2% BSA, 51.3 ng/ul salmon testes DNA, 50 uM zinc acetate, 200 nM TF, 25 C, 1 h; high values mean tight binding. The following applies: protein: recombinant; tags: N-terminal polyhistidine and DsRed monomer fusion (pET32a); chain copies: 2; label: CyDye5-dUTP incorporated in the synthesized complementary strand; 3' TTTTT single-stranded linker to array surface; dsDNA, one strand shown. A digest of the protocol:
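An Axon 4000B scanner gave the binding signal as per-feature fluorescence intensity in arbitrary units. This followed washing of a custom Agilent array that had been incubated for 1 h at 25 °C with 200 nM protein in PBS, 2% BSA, salmon testes DNA and 50 µM zinc acetate. The proteins were transcription factors fused at the N-terminus to polyhistidine and DsRed, expressed in E. coli BL21-CodonPlus and purified on Ni–NTA.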
As to “TTCGCGCGCCACCTCCTCGCGCTCGCCTGCTTCTTCTCCCCGGAGTCACCTAGTGCAG”, the binding signal was 3380 fluorescence intensity (a.u.).

As for “ATTCTAATGACACCTAAGTGCCACGTCAACGCCACGTGGACGGAGTCACCTAGTGCAG”, the binding signal was 45100 fluorescence intensity (a.u.).

“GATATCACAACCTGACCCACATTAGTCACACGCACTCACACGGAGTCACCTAGTGCAG”: the binding signal was 3790 fluorescence intensity (a.u.).

As for “GATCTGTCACTGTATGGAATGATGCAAAGCTGCTGCTGATCGGAGTCACCTAGTGCAG”, the binding signal is 32000 fluorescence intensity (a.u.).

For the sequence “TCCGCGGCTCCGCGCTCTCCCCTCGCCGGTGTCACCGCTCCGGAGTCACCTAGTGCAG”, the binding signal is 3390 fluorescence intensity (a.u.).

For the sequence “CTGCGTTACTTCGACATTGCCCGACGTGTTGACTGTGTTGCGGAGTCACCTAGTGCAG”, the binding signal was 4070 fluorescence intensity (a.u.).

In the case of “AATCCGAGTAGTCATTGTCGTTTCCATGCAGAATTATGGTCGGAGTCACCTAGTGCAG”, the binding signal was 4030 fluorescence intensity (a.u.).

On to “TCTTTTGGTTTACAACACTTTGTATGCTAGCATTATTTTGCGGAGTCACCTAGTGCAG”, for which the binding signal is 3420 fluorescence intensity (a.u.).

Turning to “CCTCCGCCTTGTCCGCGTCCACGTCCACGGCCGCCGCCACCGGAGTCACCTAGTGCAG”, the binding signal is 6310 fluorescence intensity (a.u.).

For “GTTATAAGACGTTTTGATTTTAGTCAAAGTCAAACTATTCCGGAGTCACCTAGTGCAG”, the binding signal is 32600 fluorescence intensity (a.u.).

For the sequence “GGCGGCAGCGACGGCGGAGGCGAGGGAGGGGAGGCGGCGGCGGAGTCACCTAGTGCAG”, the binding signal was 3930 fluorescence intensity (a.u.).

As to “GAATCCATCGACACGTTTCTTTCGTCAGAACAGTGTCCGTCGGAGTCACCTAGTGCAG”, the binding signal was 3420 fluorescence intensity (a.u.).

On to “CATCGGTCATGGTGGCGTTGGTCATGTTGGCATGGCCGTCCGGAGTCACCTAGTGCAG”, for which the binding signal was 44000 fluorescence intensity (a.u.).

“AAATCCGCCCTCGCCTCGCCCCGATCGATCCCCTCGATTCCGGAGTCACCTAGTGCAG”: the binding signal was 3810 fluorescence intensity (a.u.).

As for “CTCATTTGAACACATGTACACTACTAATCCTCGTTCTGGACGGAGTCACCTAGTGCAG”, the binding signal was 39200 fluorescence intensity (a.u.).

“GCTTGCTTTGTCACATGCAGTTTTACACCTTTTATTTCTCCGGAGTCACCTAGTGCAG”: the binding signal was 6070 fluorescence intensity (a.u.).

Regarding “TATATGAAATTATTATTTGATTTCTTGATCATATAATGTACGGAGTCACCTAGTGCAG”, the binding signal was 3440 fluorescence intensity (a.u.).

With “GCGGTAGCCAAGCCTGCCACGTCAGCTCTCGCGCAACGTCCGGAGTCACCTAGTGCAG”, the binding signal is 34600 fluorescence intensity (a.u.).

On to “CATATGCCATCTAATCATCCTTGTCTGATGTCATTTATTCCGGAGTCACCTAGTGCAG”, for which the binding signal is 5870 fluorescence intensity (a.u.).

Regarding “GGCGAGCGCGGCGGAGGAGCGGCGGCGGGCGAGCGCGGCGCGGAGTCACCTAGTGCAG”, the binding signal is 8450 fluorescence intensity (a.u.).

Consider “CATTCCCTCCTCCTCCTCCTCCTCCTCCTGAATCCCTCCTCGGAGTCACCTAGTGCAG”, for which the binding signal was 3380 fluorescence intensity (a.u.).

Take “TCACGAACTGTGTACCGGATGCCACGTCACACAGTTGTCTCGGAGTCACCTAGTGCAG”: the binding signal is 41200 fluorescence intensity (a.u.).

“AGTAGGGAAAGTTACAACGCAGCCTAACGTGGGATAGCGGCGGAGTCACCTAGTGCAG”: the binding signal is 3980 fluorescence intensity (a.u.).

“TTTGATCACCGGTCCGGTCTTAATAACTATGTGGCAGACGCGGAGTCACCTAGTGCAG”: the binding signal was 3660 fluorescence intensity (a.u.).

Turning to “TTTTAGCCTCCTTTTGGTTAATCTTTGTTTGATCCAAGAACGGAGTCACCTAGTGCAG”, the binding signal was 10200 fluorescence intensity (a.u.).

Regarding “CTAGTTCGCCTTCCACGTACGCACTTGGCGTCGTATCTGCCGGAGTCACCTAGTGCAG”, the binding signal was 6440 fluorescence intensity (a.u.).

Regarding “GGTTGATTATTCCGTCGGCGTCAGCCATCAGGTGCATCACCGGAGTCACCTAGTGCAG”, the binding signal was 3270 fluorescence intensity (a.u.).

With “TGTTCATAAAAGTAAATGTGCGTGCGTGATTGTATTGTATCGGAGTCACCTAGTGCAG”, the binding signal is 12500 fluorescence intensity (a.u.).

As for “CTTGAAGGAAAACAAGTATAAGGTTCATCCTCATCATCACCGGAGTCACCTAGTGCAG”, the binding signal is 3270 fluorescence intensity (a.u.).

On to “ATAGTTAGGTGACAATTGACAAGTGTCAAGTTGTGTATGACGGAGTCACCTAGTGCAG”, for which the binding signal is 3360 fluorescence intensity (a.u.).

“AAAATGGAGAGAAGAGGAAGGGACAGATGACGTGGCATCCCGGAGTCACCTAGTGCAG”: the binding signal was 48900 fluorescence intensity (a.u.).

Turning to “CCTATTCCTTGTCACTATGACACCGTCATATATCTATGCACGGAGTCACCTAGTGCAG”, the binding signal is 3420 fluorescence intensity (a.u.).

For “AGCTTGTGTACCCAGGAGATCTACATACTTCGCTACGTCACGGAGTCACCTAGTGCAG”, the binding signal was 4570 fluorescence intensity (a.u.).

“TTGGCTTCTTCAACTTACGTTACCCAATGCATTATATTTGCGGAGTCACCTAGTGCAG”: the binding signal is 4300 fluorescence intensity (a.u.).

For the sequence “TACGTGTGTTGATTTCCGTGACATATGCATAAATTTCTTTCGGAGTCACCTAGTGCAG”, the binding signal was 3530 fluorescence intensity (a.u.).

For the sequence “AAATCTCTCTCCACCCTTTCAGCGCGCCACGTGTCCCACACGGAGTCACCTAGTGCAG”, the binding signal was 18900 fluorescence intensity (a.u.).

As for “CAGTAAGCTAGCAAACAAACACACAAGAATATTTGTGATCCGGAGTCACCTAGTGCAG”, the binding signal was 39900 fluorescence intensity (a.u.).

For the sequence “ATTGAAAATTTTGTTTGAGTGCACATCGTGTGCATTTTATCGGAGTCACCTAGTGCAG”, the binding signal was 8920 fluorescence intensity (a.u.).

On to “CTCATCGTCCTCCACGTGTCCACCCATACACGTGTCGCCACGGAGTCACCTAGTGCAG”, for which the binding signal is 29800 fluorescence intensity (a.u.).

As for “ATTGCTTTATATGGTTATTTAAGTTTATTTTGCATCCCTACGGAGTCACCTAGTGCAG”, the binding signal is 22600 fluorescence intensity (a.u.).

As for “ATAGAGATCACAGTCACACACATATGGCCTGTGCATTTACCGGAGTCACCTAGTGCAG”, the binding signal is 3720 fluorescence intensity (a.u.).

In the case of “TGACCGGCGCAGCTCGCGCCACGTCACCCGCACGCGCCGCCGGAGTCACCTAGTGCAG”, the binding signal was 8600 fluorescence intensity (a.u.).
